# Laboratory results taken from PubChem BioAssay AID624297 (National Center for Advancing Translational Sciences (NCATS), 2012).
# The whole screen tested about 340,000 compounds, of which about 6,200 (1.8%) were called active. Where a call stands in place of a potency, no number is given. Not shown: some 10% with an inconclusive outcome. Only a selection was taken, and actives are over-represented in it overall. Values without a mark were called inactive. Calls come from the whole dose curve; as a rule, active = well fitted activation curve with a large enough effect; inconclusive = small, poorly fitted or top-dose-only effect; inactive = no such curve, though single readings can be large or run the other way.
# Assay: A quantitative high throughput screen for small molecules that induce DNA re-replication in SW480 colon adenocarcinoma cells. Note: nearly all actives have a fitted effect of over 55% in size.
# Conditions: Hoechst DNA content imaging, 48 h; series mostly up to 46.1 µM
# Method in brief: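 Per well, 250 cells were exposed to pinned compound for 48 hr. Nuclear DNA was visualised with Hoechst (40 min, 37 C) and total object intensity recorded by fluorescence scanning.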
# Potency is the fitted concentration of half-maximal effect.
SMILES,Potency,re-replication activation
Cc1ccc(S(=O)(=O)N2CCN(C(=O)CN3C(=O)NC(C)(c4ccc(Cl)cc4)C3=O)CC2)c(C)c1 (stereo not drawn),inactive,–
O=C(CCc1nc2ccccc2c(=O)[nH]1)OCC(=O)c1cccc(Cl)c1,inactive,–
CC1(C(=O)N/N=C/c2cc3c(cc2Br)OCO3)CC1(Br)Br (stereo not drawn),inactive,–
COc1ccc(CCC(=O)Nc2ccc(Cl)c(S(=O)(=O)N3CCOCC3)c2)cc1OC,inactive,–
O=C(Nc1cccc(Cl)c1N1CCOCC1)c1ccc2c(c1)OCCO2,2.31 µM (active),–
O=C(CN1C(=O)NC2(CCCC2)C1=O)OCCOc1ccc(F)cc1,inactive,–
Cc1c(CN2CCC(CO)(CCOc3ccccc3)CC2)[nH]c2ccc(Cl)cc12,14.6 µM (active),–
Cc1ccc(S(=O)(=O)N2CCN(C(=O)COC(=O)/C=C/c3cccc(Cl)c3)CC2)c(C)c1,inactive,–
CCOC(=O)c1c(S(=O)(=O)Nc2cccc(Cl)c2)c(C)n(C)c1C,8.2 µM (active),–
COc1ccc(/C=C2\N=C3CCCN3C2=O)cc1,inactive,–
CC12CCCCC1=CC(=O)CC2 (stereo not drawn),inactive,–
CNC(=S)NNC(=O)c1cccn(Cc2ccccc2)c1=O,inactive,–
CCCN(C(=O)CSc1nnc(N)s1)c1c(N)n(Cc2ccccc2)c(=O)[nH]c1=O,inactive,–
C/C(=N\NC(=O)c1ccoc1C)c1ccccc1O,2.31 µM (active),–
Cc1cc(C(=O)OCC(=O)NCc2ccco2)c(C)n1-c1ccccc1,7.31 µM (active),–
COCCN(CCOC)S(=O)(=O)c1ccc(/C(O)=C(\C#N)c2nc3ccccc3[nH]2)cc1,inactive,–
O=[N+]([O-])c1ccc(N=NNc2ccc([N+](=O)[O-])cc2)cc1,inactive,–
CC1(C)C[C@H]2C3=CCC4[C@@]5(C)CC[C@H](O)[C@](C)(CO)C5CC[C@@]4(C)[C@]3(C)C[C@@H](O)[C@@]2(CO)[C@@H](O)[C@@H]1O (stereo partly drawn),inactive,–
COc1cccc(/C=N/NC(=O)c2[nH]nc3c2CCc2ccccc2-3)c1O,3.26 µM (active),–
O=C(CC1SC(N2CCOCC2)=NC1=O)Nc1ccccc1F (stereo not drawn),inactive,–
O=C(CNC(=O)c1ccco1)NNC(=O)c1ccc(Br)cc1,inactive,–
Nn1c(SCC(=O)Nc2ccc3c(c2)CCC3)nnc1C1CC1,inactive,–
Cc1cn([C@H]2CC(F)[C@@H](CO)O2)c(=O)[nH]c1=O (stereo partly drawn),inactive,–

SMILES,Potency,re-replication activation
FC(F)(F)c1cnc(Oc2ccccc2-c2nnc(-c3ccc(Cl)cc3)o2)c(Cl)c1,inactive,–
CC(C)(C)c1ccc(C(=O)NCc2ccco2)cc1,inactive,–
CCN1CCC2(CC1)N=C(c1ccc(F)cc1)C(=S)N2C(=O)c1ccc(C)cc1,20.6 µM (active),–
CCC(C)c1ccc(NC(=O)COC(=O)C2CCCC2)cc1 (stereo not drawn),inactive,–
COc1ccccc1NC1=NC(c2ccc(Cl)cc2)N=C(N)N1 (stereo not drawn),20.6 µM (active),–
CCOc1ccc(NC(=O)Nc2cc(C)ccc2OC)cc1,inactive,–
CSc1ncccc1C(=O)Nc1cccc(S(=O)(=O)N2CCOCC2)c1,inactive,–
CN(c1ccccc1)S(=O)(=O)c1ccc(Cl)c(C(=O)OCC(=O)NCc2ccco2)c1,inactive,–
Cc1ccc(/C=N/NC(=S)Nc2cccc(S(=O)(=O)N(C)C)c2)o1,23.1 µM (active),–
O=c1ccn([C@@H]2O[C@H](CNS(=O)(=O)c3cc4ccccc4s3)[C@@H](O)[C@H]2O)c(=O)[nH]1,inactive,–
O=C1C(=O)N(c2ccccc2)C(c2ccccc2)C1c1ccccc1 (stereo not drawn),inactive,–
O=C(Nc1cccc2ncccc12)c1ccc(-c2ccc(Cl)cc2Cl)o1,inactive,–
Cn1cncc1C#Cc1c(-c2ccsc2)sc2ccccc12,inactive,–
COc1ccc(S(=O)(=O)N(C)C[C@H]2Oc3ccc(NS(=O)(=O)c4cccs4)cc3CC(=O)N([C@H](C)CO)C[C@H]2C)cc1,–,-2.46% [at 9.22 µM]
C#CCOCCOCCOCCNc1nc(N2CCN(C(=O)[C@H](CO)n3cc([C@@H](N)C(C)C)nn3)CC2)nc(N2CCN(C(=O)[C@H](CCC(=O)O)n3cc([C@@H](N)[C@H](C)CC)nn3)CC2)n1,inactive,–
CC1CCCCC1NCC(=O)Nc1ccccc1C(=O)Nc1ccccc1 (stereo not drawn),inactive,–
COc1ccc(/C=N/NC(=O)C(C)N(c2ccc(OC)cc2)S(C)(=O)=O)cc1 (stereo not drawn),18.4 µM (active),–
O=C(CN1C(=O)NC2(CCCC2)C1=O)Nc1cc(C(F)(F)F)ccc1N1CCOCC1,inactive,–
Cc1cc(C)nc(N/N=C/c2ccc([N+](=O)[O-])o2)n1,inactive,–
CCc1ccc(C(CNc2nc(C(F)(F)F)nc3ccccc23)N(C)C)cc1 (stereo not drawn),20.6 µM (active),–
CC(=O)C(CC(=O)N1CCCC1)C(=O)Nc1ccc(Cl)cc1 (stereo not drawn),inactive,–
CCN(CC)c1ccc(/C=N/Nc2nc(C)cc(C)n2)c(O)c1,8.2 µM (active),–
CC(C)c1cc(N=O)cc(C(C)C)c1O,inactive,–

SMILES,Potency,re-replication activation
CC(C)(O)c1ccccc1CC[C@H](SCC1(CC(=O)O)CC1)c1cccc(/C=C/c2ccc3ccc(Cl)cc3n2)c1,inactive,–
CC(NC(=O)c1ccccc1)C(=O)Nc1ccccc1 (stereo not drawn),inactive,–
O=C1COc2ccc(C(=O)CSc3ccc(Br)cc3)cc2N1,inactive,–
Cc1cccc(NC(=O)C2CCN(S(=O)(=O)c3cccc4cccnc34)CC2)c1,inactive,–
Cc1nnc(N/N=C/C2CC=CCC2)[nH]c1=O (stereo not drawn),inactive,–
COc1ccc(/C=N/NC(=O)c2cc(-c3cccc(C)c3)nc3ccccc23)cc1O,inactive,–
COc1cccc2oc(CCc3ccccc3)cc(=O)c12,inactive,–
O=[N+]([O-])c1cccc2ncccc12,inactive,–
CC(=O)c1cccc(-c2ccc(CN3C(CC(C)C)C(=O)N(Cc4cn(CC5CCCCC5)nn4)CCS3(=O)=O)cc2)c1 (stereo not drawn),inactive,–
Cc1ccccc1NC(=O)c1ccccc1NS(=O)(=O)c1cccc2cccnc12,inactive,–
O=C(c1cc(=O)c2ccccc2o1)N1CCN(c2ccccc2)CC1,inactive,–
Cc1ccnc(SCC(=O)Nc2cccc(S(=O)(=O)N3CCOCC3)c2)n1,inactive,–
CCN(c1ccccc1)S(=O)(=O)c1ccc(C(=O)Nc2ccccc2OC)cc1,inactive,–
O=C(Nc1cccc(S(=O)(=O)N2CCCC2)c1)c1cncc(Br)c1,inactive,–
O=C(/C(=C/c1cccc(Cl)c1)c1nc2ccccc2[nH]1)c1ccccc1,18.4 µM (active),–
Cc1ccc(C2=N/C(=C\c3ccc(OS(=O)(=O)c4ccc(C)cc4)cc3)C(=O)O2)cc1,inactive,–
CCCCCCSc1ccc([C@@H]2[C@H]3C(=O)N(CC)C(=O)[C@H]3[C@]3(C(=O)OC)CCCCN23)cc1,inactive,–
CCOc1ccc2nc(NC(=O)CSc3nc4c(c(=O)n(C)c(=O)n4C)n3CC)sc2c1,inactive,–
O=S1(=O)CSCS(=O)(=O)C1,inactive,–
O=C(Cc1cccc2ccccc12)NCCC1=CCCCC1,inactive,–
CCCNC(=O)c1c(N)n(-c2ccc(S(N)(=O)=O)cc2)c2nc3ccccc3nc12,0.82 µM (active),–
Cn1cc(C(=O)c2ccc(Cl)cc2Cl)cc1C(=O)NN,inactive,–
